Compound activity deposited in PubChem BioAssay by National Center for Advancing Translational Sciences (NCATS).
DT40 TDP1 CPT = growth inhibition of DT40 Tdp1-/-;hTDP1 cells with camptothecin (screen for TDP1 inhibitors); chicken DT40 Tdp1-/-;hTDP1 cells + 20 nM CPT, ATP luminescence, 48 h; Potency, µM (doses to about 46.2 µM), most hits filed as inhibitors; 12% of 420,000 active; AID 686979; further: nearly all actives have a fitted effect of over 55% in size
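Cell growth measured by CellTiter-Glo luminescence after a minimum 48 h, 37 C compound exposure with 20 nM CPT in Tdp1-knockout DT40 cells stably expressing hTDP1, seeded 400/well; qHTS titration format.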
Six1-Eya2 blk = blocks human Six1 binding to Eya2. Q15475+O00167. AlphaScreen GST-Six1/His-Eya2 binding, biochemical; stronger effect = lower value. activity change, % (concentration not given with the values). 0.56% of 360,000 active. AID 651725; in the data active means activity change below about -65%; inconclusive means mostly about -30% to -63%
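Compounds are tested against tagged Six1 and Eya2 proteins bridged by glutathione donor and nickel acceptor beads; after a one-hour incubation at 37 °C without light, AlphaScreen emission is recorded.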
IL-1B inflam inh = inhibitors of inflammasome signaling (IL-1 beta secretion). activity change, % at 57.5 µM. 4.7% of 360,000 active. AID 743279. THP-1 LPS/ATP IL-1B secretion, AlphaLISA, 16 h; stronger effect = lower value; in the data active means activity change below about -50%; inconclusive means mostly about -30% to -49%
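THP-1 cells pretreated 1 hr with compounds (up to 57.5 uM final), then stimulated with LPS (250 ng/mL final) plus ATP (1.25 mM final); secreted IL-1B measured by AlphaLISA after 16 hr, decreased signal indicating inhibition.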
TDP1 inh = TDP1 (human) enzyme inhibition. Potency, µM (series often up to 130 µM), actives largely listed as inhibitors. recombinant TDP1, AlphaScreen DNA substrate cleavage. 0.28% of 350,000 active. AID 485290. Q9NUW8; further: nearly all actives have a fitted effect of over 40% in size
Target sequence (Q9NUW8 whole entry, looked up): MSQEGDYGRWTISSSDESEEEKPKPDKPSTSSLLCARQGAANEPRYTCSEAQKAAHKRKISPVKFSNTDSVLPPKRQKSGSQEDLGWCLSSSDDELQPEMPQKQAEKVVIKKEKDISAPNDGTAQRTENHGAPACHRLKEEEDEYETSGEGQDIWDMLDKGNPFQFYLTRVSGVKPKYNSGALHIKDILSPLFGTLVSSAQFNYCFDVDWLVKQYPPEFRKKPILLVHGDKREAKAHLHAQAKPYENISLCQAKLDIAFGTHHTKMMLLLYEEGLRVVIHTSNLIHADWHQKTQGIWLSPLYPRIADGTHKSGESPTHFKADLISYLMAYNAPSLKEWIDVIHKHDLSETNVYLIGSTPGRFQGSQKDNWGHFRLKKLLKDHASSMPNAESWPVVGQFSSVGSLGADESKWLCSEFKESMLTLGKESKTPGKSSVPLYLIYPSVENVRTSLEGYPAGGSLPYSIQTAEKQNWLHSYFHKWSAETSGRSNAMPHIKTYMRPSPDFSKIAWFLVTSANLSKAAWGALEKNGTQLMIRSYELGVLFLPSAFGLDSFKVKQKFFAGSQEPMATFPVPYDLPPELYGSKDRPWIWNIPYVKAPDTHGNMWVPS
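Recombinant human Tdp1 (E. coli-expressed, 1 nM final) preincubated with compounds 15 min at room temperature, then 5'-biotin/3'-phosphotyrosine-FITC DNA substrate (15 nM final) added for 5 min. AlphaScreen beads (10 ug/ml final) added 10 min; cleavage lowers signal.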
CtBP-E1A inh = CtBP/E1A binding inhibition; AlphaScreen GST-E1A/His-CtBP binding, 1536-well; stronger effect = lower value; 0.49% of 340,000 active; activity change, % (test concentration not listed); in the data active means activity change below about -65%; inconclusive means mostly about -30% to -63%
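Homogeneous bead-based format: GST-tagged E1A captured on glutathione donor beads, His-tagged CtBP on nickel acceptor beads; compounds precede bead addition by 2 h at 37 °C.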
DT40 TDP1 no CPT = qHTS for Inhibitors of human tyrosyl-DNA phosphodiesterase 1 (TDP1): qHTS in cells in absence of CPT; DT40 Tdp1-/- hTDP1 cells, no CPT, ATP luminescence, 48 h; Potency, µM (doses to about 46.2 µM), usual class: inhibitors; 15% of 420,000 active; AID 686978, 2013; further: nearly all actives have a fitted effect of over 55% in size
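No-CPT arm: Tdp1-/-;hTDP1 DT40 cells (400/well) plus compounds, incubated ≥48 hr at 37 °C. Readout CellTiter-Glo luminescence.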
Numbers stand for hits; n = inactive; u = inconclusive; x = no result given. Only some compounds are listed: those with a hit (about 18% of all), similar ones and a draw of the others. Unless noted, the call rests on the fitted dose curve; in most records, active means well fitted curve in the direction sought with a large enough effect; inconclusive means small, poorly fitted or top-dose-only effect, or another doubt; inactive means no such curve, though single readings can be large; an effect the other way counts as inactive or inconclusive.

SMILES	DT40 TDP1 CPT	Six1-Eya2 blk	IL-1B inflam inh	TDP1 inh	CtBP-E1A inh	DT40 TDP1 no CPT
COC(=O)C1=CN(c2ccc3c(c2)OCO3)C(N)=C(C#N)C1c1cccc(F)c1 (centres undefined)	1.3µM	n	n	x	n	0.65µM
COC(=O)Nc1[nH]ncc1[N+](=O)[O-]	n	n	n	n	n	n
CC(C)CNc1ncnc2c1ncn2[C@H]1CN(Cc2ccc(F)cc2)C[C@@H](CO)O1	u	n	n	x	n	n
CCCCCCCOc1ccc(C(=O)Nc2cccnc2)cc1	u	n	n	x	n	u
O=C(/C=C/Nc1ccc(Oc2ccccc2Cl)cc1)c1ccco1	18µM	n	n	n	n	15µM
Cc1cc(C(=O)Oc2cccnc2)ccc1[N+](=O)[O-]	n	u	n	n	n	n
c1ccc(-c2cccc(N3CCCC4(CCNCC4)C3)c2)cc1	11.6µM	x	x	x	x	20.6µM
Cc1nn(-c2ccccc2)c(Cl)c1/C=N/NC(=O)OC(C)(C)C	u	n	n	n	n	16.4µM
CCOc1ccccc1C(=O)N/N=C/c1coc2ccc(C)cc2c1=O	18.4µM	n	n	35.5µM	n	u
O=C(CCc1nc2cccnc2n1-c1ccccc1)Nc1ccc(Cl)c(Cl)c1	u	x	x	n	x	18µM
Cc1ccsc1C(=O)N1CCN(c2ncc(C(F)(F)F)cc2Cl)CC1	11.6µM	n	n	x	n	14.6µM
N=c1c2c(-c3ccccc3)c(-c3ccccc3)n(Cc3ccccc3)c2ncn1CCO	n	n	-107.4	n	n	n
O=[N+]([O-])c1cc([N+](=O)[O-])c2cccnc2c1Oc1ccccc1O	2.59µM	-65.2	n	n	u	1.84µM
CC1CCN(c2ccc(-c3cccc(NC(=O)C(F)(F)F)c3)nn2)CC1	u	n	u	n	n	u
Cc1ccc(S(=O)(=O)c2[nH]c(-c3ccccc3)nc2SCCC(=O)O)cc1	n	x	x	n	x	n
Cc1ccc2nc(NC(=O)CCNS(=O)(=O)c3ccc(Br)s3)sc2c1	n	n	n	n	n	n
O=C1C2C3c4ccccc4C(c4ccccc43)C2C(=O)N1/N=C/c1cccc(O)c1 (centres undefined)	21µM	n	n	n	n	u
Cc1c(/C=N/NC(=O)c2cccnc2)c2ccccc2n1Cc1ccccc1	12µM	n	n	n	n	7.3µM
O=C(Nc1cccc(-c2cnc3ccccc3n2)c1)c1ccncc1	u	n	n	n	n	5.8µM
O=C(CCC(=O)c1ccc(Br)cc1)Nc1ccc(F)cc1	n	n	n	n	n	n
Cc1ccc2oc(C(=O)N(C)Cc3ccc(C)o3)c(C)c2c1	8.2µM	n	n	n	n	16µM
O=C(c1ccccc1)c1cc2cc(Cl)ccc2[nH]1	n	n	n	x	n	n
Cc1cc(=O)[nH]c(-c2ccc(Cl)cc2)n1	n	n	n	n	n	n
Cc1nc2c(C(=O)NCCc3ccccc3)cnn2c(C)c1Cc1c(F)cccc1Cl	14.6µM	x	x	n	x	16.4µM
CN(C)c1cc[n+](CC(=O)N2c3ccccc3Sc3ccccc32)cc1	2.1µM	n	u	n	n	2.9µM
SMILES	DT40 TDP1 CPT	Six1-Eya2 blk	IL-1B inflam inh	TDP1 inh	CtBP-E1A inh	DT40 TDP1 no CPT
COc1ccc(N2CCN(C(=O)c3cccc(-n4c(C)nc5cccnc54)c3)CC2)cc1	16µM	x	x	n	x	23µM
CSCC[C@H](NC(=O)[C@H](CCC(N)=O)NC(=O)[C@H](CCCCN)NC(=O)[C@H](CCCNC(=N)N)NC(=O)[C@H](Cc1ccc(O)cc1)NC(=O)[C@H](CCCNC(=N)N)NC(=O)[C@H](CO)NC(=O)[C@H](Cc1ccc(O)cc1)NC(=O)[C@H](CO)NC(=O)[C@H](CC(=O)O)NC(=O)[C@@H](NC(=O)[C@@H](N)Cc1ccccc1)[C@@H](C)O)C(=O)N[C@@H](C)C(=O)N[C@H](C(=O)N[C@@H](CCCCN)C(=O)N[C@@H](CCCCN)C(=O)N[C@@H](Cc1ccc(O)cc1)C(=O)N[C@@H](CC(C)C)C(=O)N[C@@H](C)C(=O)N[C@@H](C)C(=O)N[C@H](C(=O)N[C@@H](CC(C)C)C(=O)NCC(=O)N[C@@H](CCCCN)C(=O)N[C@@H](CCCNC(=N)N)C(=O)N[C@@H](Cc1ccc(O)cc1)C(=O)N[C@@H](CCCCN)C(=O)N[C@@H](CCC(N)=O)C(=O)N[C@@H](CCCNC(=N)N)C(=O)N[C@H](C(=O)N[C@@H](CCCCN)C(=O)N[C@@H](CC(N)=O)C(=O)N[C@@H](CCCCN)C(N)=O)C(C)C)C(C)C)C(C)C	x	x	x	n	x	x
CCN1CCN(C(c2cccc(OC)c2OC)c2nnnn2Cc2ccco2)CC1 (centres undefined)	n	n	n	n	n	n
O=C(NC1CCCC(C(F)(F)F)C1)c1ccc([N+](=O)[O-])o1 (centres undefined)	u	n	-98	n	n	18µM
CC(C(=O)N1CCN(c2ccc(Cl)cc2)CC1)c1ncc(C(F)(F)F)cc1Cl (centres undefined)	18.4µM	n	u	n	n	23.1µM
Cc1ccc(-c2c3c(=O)n(C)c(=O)n(C)c3cn2-c2cc(C)ccc2O)cc1	u	x	x	n	x	u
COc1ccc(CCNC(=O)c2cc(C(C)C)on2)cc1OC	u	n	n	n	n	u
CCn1c(SCC(=O)NC2CCCC2)nnc1C(C)NC(=O)c1ccccc1F (centres undefined)	n	n	n	x	n	n
COc1ccc(C(C)(O)c2nc(-c3ccc(N(C)C)cc3)cs2)cc1 (centres undefined)	18µM	u	n	x	u	16µM
Cc1cccc(-n2cc(-c3ccccc3)c3c(N4CCOCC4)ncnc32)c1	u	n	-66.9	n	n	u
CC(C)Cn1c(SC(C)C(=O)NC2CC2)nnc1-c1ccccc1F (centres undefined)	n	n	n	n	n	n
CC(C)NC(=O)NC(=O)COC(=O)c1c2c(nc3ccccc13)CCC2	9.2µM	n	u	x	n	13µM
COc1cc2nc(SCC(=O)Nc3ccc(F)cc3)n3nc(CCn4c(C)nc5ccccc54)nc3c2cc1OC	2.06µM	x	x	n	x	5.17µM
COc1ccc(NC(=O)Cn2cc(C(=O)c3cccs3)c3ccccc32)cc1	u	x	x	n	x	u
CCCCN(c1ccc(C(=O)OC)cc1)S(=O)(=O)c1ccccc1	u	n	n	n	n	u
CCOC(=O)c1nccnc1C(=O)Nc1ccc(C(F)(F)F)cc1	n	n	n	n	n	n
CCOC(=O)c1c(NC(=O)C2C3CCC(O3)C2C(=O)O)sc(C)c1-c1ccc(C)cc1 (centres undefined)	n	n	n	n	n	n
Cc1oc(-c2ccccc2Cl)nc1CS(=O)CC(=O)N1CCN(c2ccccc2)CC1 (centres undefined)	n	n	n	n	n	n
Cc1noc(C)c1CSCC(=O)Nc1cc(S(C)(=O)=O)ccc1Cl	n	n	n	x	n	n
